Data published in PubChem BioAssay (NCATS).
Records with an inconclusive call do not appear. Activity calls are given as the source filed them. The call rests on the fitted dose curve; in most records, active means well fitted curve in the direction sought with a large enough effect; inconclusive means small, poorly fitted or top-dose-only effect, or another doubt; inactive means no such curve, though single readings can be large; an effect the other way counts as inactive or inconclusive.

What was measured:
[1] = molecular target: Thioredoxin reductase 1, cytoplasmic (Rattus norvegicus) (UniProt O89049); experiment: qHTS Assay for Substrates of Mammalian Selenoprotein Thioredoxin Reductase 1 (TrxR1) (AID 488772);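 further: NADPH fluorescence in the first read after selenite addition and not the 8 min delta; series mostly up to about 57 µM; a drop in NADPH fluorescence below the no-compound background marks a TrxR1 substrate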
Procedure, shortened: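 Quantitative HTS in Tris-HCl buffer at pH 7.5 with EDTA and Tween-20, using rat TrxR1, 400 uM NADPH and 400 uM selenite (final). A fall in initial NADPH fluorescence relative to background marked substrate behaviour.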

[2] = molecular target: Thioredoxin reductase 1, cytoplasmic (Rattus norvegicus) (UniProt O89049); experiment: qHTS Assay for Inhibitors of Mammalian Selenoprotein Thioredoxin Reductase 1 (TrxR1) (AID 488773);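 further: drop in NADPH fluorescence over an 8 min run after selenite addition; series mostly up to about 57 µM; nearly all actives have a fitted effect of over 40% in size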
Procedure, shortened: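 Steps: enzyme (90 nM) plus NADPH (400 uM final), 5 min at ~22 deg C; compound added, 15 min; selenite (400 uM final) added; fluorescence followed for 8 min. Concentration-response curves derived from the normalized delta values.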

[3] = molecular target: Flap endonuclease 1 (Homo sapiens) (UniProt P39748); experiment: qHTS Validation Assay for the Inhibitors of Human Flap endonuclease 1 (FEN1) (AID 488816)
Procedure, shortened: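 Readings taken at 0 and 15 min after starting the reaction with 50 nM (final) substrate supplied the signal. Compounds had first sat with 10 nM FEN1 reagent for 15 min at room temperature. Values come from Hill-equation concentration-response fits.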

[4] = molecular target: Chromobox protein homolog 1 (Homo sapiens) (UniProt P83916); experiment: qHTS Validation Assay for Inhibitors of HP1-beta Chromodomain Interactions with Methylated Histone Tails (AID 488953);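 further: loss of AlphaScreen luminescence from HP1-beta binding biotinylated H3K9me3 peptide; series mostly up to about 110 µM; nearly all actives have a fitted effect of over 50% in size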
Procedure, shortened: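 Measured as loss of AlphaScreen luminescence from streptavidin donor and nickel acceptor beads (10 ug/mL final) bridging HP1-beta and biotin-H3(1-18)K9me3, each 50 nM. Compounds met the preassembled complex for 30 min at RT.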

[5] = molecular target: Methanococcus maripaludis chaperonin (MmCpn) (UniProt Q6LX38); experiment: High-Throughput Screening for Modulators of Cytosolic Chaperonin Activity: MmCpn Primary Screen (AID 488978);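 further: 50 nM MmCpn enzyme hydrolysing 30 µM ATP at 37 °C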
Procedure, shortened: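 Steps: chaperonin 50 nM final; add compound, 5 min RT; start with ATP, 30 uM final; hold 10 min at 37C; add ADP Transcreener HTRF reagent, 5 min; read ex 320, em 590 and 665 nm.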

[6] = Quantitative high throughput screen for delayed death inhibitors of the malarial parasite plastid, 96 hour incubation (AID 488745);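 further: luciferase-expressing P. falciparum in erythrocytes at 2% hematocrit and 0.1% parasitemia; series mostly up to about 29 µM; nearly all actives have a fitted effect of over 70% in size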
Procedure, shortened: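 Growth of reporter-bearing P. falciparum in red cells is measured after 96 h with compound, covering two erythrocytic cycles. Luminescence from the integrated luciferase serves as the growth signal.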

[7] = Quantitative high throughput screen for delayed death inhibitors of the malarial parasite plastid, 48 hour incubation (AID 488752); further: nearly all actives have a fitted effect of over 65% in size
Procedure, shortened: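 One parasite generation (48 h, 37 C, 5% CO2) of luciferase-reporter P. falciparum in erythrocytes is run with test compound; decreased luminescence indicates inhibited growth.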

[8] = molecular target: M-phase phosphoprotein 8 (Homo sapiens) (UniProt Q99549); experiment: qHTS Validation Assay for Inhibitors for MPP8 Chromodomain Interactions with Methylated Histone Tails (AID 488949);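 further: 50 nM MPP8 with 50 nM peptide preformed then compounds added for 30 min; AlphaScreen signal from MPP8 chromodomain bound to biotinylated H3K9me3 peptide; top concentration of the series differs between compounds; nearly all actives have a fitted effect of over 55% in size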
Procedure, shortened: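 50 nM MPP8 + 50 nM b-H3K9me3 peptide, PBS pH 7.4/0.01% Tween-20, 30 min RT; + cpd 30 min RT; + AlphaScreen donor/Ni-chelate acceptor beads 10 ug/mL final, 30 min dark; luminescence read.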

[9] = molecular target: Transient receptor potential cation channel subfamily V member 1 (Homo sapiens) (UniProt Q8NER1); experiment: HTS Assay for Compounds that Act as Enhancers of the Vanilloid Receptor 1 (AID 488979)
Procedure, shortened: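 Calcium influx kinetics via Fluo-8 (480/520 nm) in TRPV1-expressing cells, 2000/well cultured overnight at 35.5C. Compound-alone read 3 min (agonist phase), followed by EC20 capsaicin challenge for 2 min (enhancer phase).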

[10] = molecular target: ATP-dependent 6-phosphofructokinase (Trypanosoma brucei brucei) (UniProt O15648); experiment: qHTS Validation Assay to Find Inhibitors of T. brucei phosphofructokinase (AID 485368)
Procedure, shortened: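 Enzyme reaction in triethanolamine buffer pH 8.0 with 5 mM MgCl2, 0.01% Tween20 and 0.1% BSA; PFK 1.25 nM, F6P 0.5 mM, ATP 0.1 mM, 45 min RT. ADP quantified by ADP-Glo.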

Measured: outcome

Chain of Thioredoxin reductase 1, cytoplasmic (Rattus norvegicus) (O89049 whole entry, looked up): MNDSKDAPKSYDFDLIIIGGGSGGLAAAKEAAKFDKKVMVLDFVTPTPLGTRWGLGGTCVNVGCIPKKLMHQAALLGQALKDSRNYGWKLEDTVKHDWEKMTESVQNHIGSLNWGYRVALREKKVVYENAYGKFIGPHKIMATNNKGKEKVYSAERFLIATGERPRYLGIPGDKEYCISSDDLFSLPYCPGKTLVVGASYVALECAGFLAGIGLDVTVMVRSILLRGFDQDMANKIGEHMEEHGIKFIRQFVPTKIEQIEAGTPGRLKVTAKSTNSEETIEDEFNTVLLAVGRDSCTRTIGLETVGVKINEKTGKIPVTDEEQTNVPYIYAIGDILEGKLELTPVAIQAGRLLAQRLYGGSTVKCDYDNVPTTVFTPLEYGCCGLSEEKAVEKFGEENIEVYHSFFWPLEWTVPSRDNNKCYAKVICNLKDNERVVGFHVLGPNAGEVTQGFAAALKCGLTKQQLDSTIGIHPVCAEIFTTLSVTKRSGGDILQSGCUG
Chain of M-phase phosphoprotein 8 (Homo sapiens) (Q99549 whole entry, looked up): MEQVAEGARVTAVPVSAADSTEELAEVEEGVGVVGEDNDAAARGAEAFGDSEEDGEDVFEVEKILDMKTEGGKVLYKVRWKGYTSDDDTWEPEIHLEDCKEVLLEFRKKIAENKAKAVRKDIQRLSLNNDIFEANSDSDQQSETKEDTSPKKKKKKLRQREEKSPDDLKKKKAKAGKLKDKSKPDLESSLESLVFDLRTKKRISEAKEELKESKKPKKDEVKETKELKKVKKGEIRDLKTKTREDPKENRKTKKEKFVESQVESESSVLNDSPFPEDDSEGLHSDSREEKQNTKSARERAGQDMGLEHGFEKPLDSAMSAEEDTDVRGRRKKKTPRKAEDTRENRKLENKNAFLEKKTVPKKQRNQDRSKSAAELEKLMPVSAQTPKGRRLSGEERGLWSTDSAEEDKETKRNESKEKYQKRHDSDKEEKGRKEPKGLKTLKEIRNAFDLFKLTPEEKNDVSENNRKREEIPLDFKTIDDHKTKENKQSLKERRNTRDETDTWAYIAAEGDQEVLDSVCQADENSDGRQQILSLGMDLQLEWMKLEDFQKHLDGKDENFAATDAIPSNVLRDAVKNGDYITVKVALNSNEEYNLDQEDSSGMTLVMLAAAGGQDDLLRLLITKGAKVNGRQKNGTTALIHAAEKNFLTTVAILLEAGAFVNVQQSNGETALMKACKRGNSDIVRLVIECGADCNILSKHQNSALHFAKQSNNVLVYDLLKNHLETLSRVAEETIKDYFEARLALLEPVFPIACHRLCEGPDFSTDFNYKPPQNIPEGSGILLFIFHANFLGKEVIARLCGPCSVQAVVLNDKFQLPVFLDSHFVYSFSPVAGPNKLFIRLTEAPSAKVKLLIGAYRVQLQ
Chain of Methanococcus maripaludis chaperonin (MmCpn) (Q6LX38 1-543): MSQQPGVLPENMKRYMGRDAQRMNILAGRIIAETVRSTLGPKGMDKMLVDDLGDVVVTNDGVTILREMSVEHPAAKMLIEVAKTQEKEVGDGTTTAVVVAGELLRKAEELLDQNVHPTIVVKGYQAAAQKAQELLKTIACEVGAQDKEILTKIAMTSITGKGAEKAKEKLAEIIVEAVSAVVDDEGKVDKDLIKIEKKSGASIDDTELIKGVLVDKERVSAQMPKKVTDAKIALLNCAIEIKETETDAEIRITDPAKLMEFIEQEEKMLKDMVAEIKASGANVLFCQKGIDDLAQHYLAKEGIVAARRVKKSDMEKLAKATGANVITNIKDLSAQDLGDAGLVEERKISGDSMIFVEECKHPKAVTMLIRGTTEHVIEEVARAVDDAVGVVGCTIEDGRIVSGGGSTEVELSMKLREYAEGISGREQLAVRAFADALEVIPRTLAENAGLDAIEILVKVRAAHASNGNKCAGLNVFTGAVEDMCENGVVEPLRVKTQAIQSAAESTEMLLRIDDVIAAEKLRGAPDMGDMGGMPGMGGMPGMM
Chain of Flap endonuclease 1 (Homo sapiens) (P39748 whole entry, looked up): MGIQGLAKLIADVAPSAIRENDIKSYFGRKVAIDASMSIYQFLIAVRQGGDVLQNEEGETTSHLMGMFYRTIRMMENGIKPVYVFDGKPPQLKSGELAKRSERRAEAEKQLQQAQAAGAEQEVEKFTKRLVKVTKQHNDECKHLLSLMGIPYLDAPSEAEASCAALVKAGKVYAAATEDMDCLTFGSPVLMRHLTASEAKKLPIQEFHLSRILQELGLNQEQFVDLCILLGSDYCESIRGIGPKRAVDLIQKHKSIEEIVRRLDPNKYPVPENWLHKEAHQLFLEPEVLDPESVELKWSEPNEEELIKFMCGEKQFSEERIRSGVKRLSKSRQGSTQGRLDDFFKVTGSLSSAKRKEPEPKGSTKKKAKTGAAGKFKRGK
Chain of Chromobox protein homolog 1 (Homo sapiens) (P83916 whole entry, looked up): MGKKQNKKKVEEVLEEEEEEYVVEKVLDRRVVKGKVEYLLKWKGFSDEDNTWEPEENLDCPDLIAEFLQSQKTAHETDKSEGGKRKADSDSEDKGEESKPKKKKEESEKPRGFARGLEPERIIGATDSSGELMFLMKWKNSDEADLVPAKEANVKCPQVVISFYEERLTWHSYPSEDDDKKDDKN
Chain of Transient receptor potential cation channel subfamily V member 1 (Homo sapiens) (Q8NER1 whole entry, looked up): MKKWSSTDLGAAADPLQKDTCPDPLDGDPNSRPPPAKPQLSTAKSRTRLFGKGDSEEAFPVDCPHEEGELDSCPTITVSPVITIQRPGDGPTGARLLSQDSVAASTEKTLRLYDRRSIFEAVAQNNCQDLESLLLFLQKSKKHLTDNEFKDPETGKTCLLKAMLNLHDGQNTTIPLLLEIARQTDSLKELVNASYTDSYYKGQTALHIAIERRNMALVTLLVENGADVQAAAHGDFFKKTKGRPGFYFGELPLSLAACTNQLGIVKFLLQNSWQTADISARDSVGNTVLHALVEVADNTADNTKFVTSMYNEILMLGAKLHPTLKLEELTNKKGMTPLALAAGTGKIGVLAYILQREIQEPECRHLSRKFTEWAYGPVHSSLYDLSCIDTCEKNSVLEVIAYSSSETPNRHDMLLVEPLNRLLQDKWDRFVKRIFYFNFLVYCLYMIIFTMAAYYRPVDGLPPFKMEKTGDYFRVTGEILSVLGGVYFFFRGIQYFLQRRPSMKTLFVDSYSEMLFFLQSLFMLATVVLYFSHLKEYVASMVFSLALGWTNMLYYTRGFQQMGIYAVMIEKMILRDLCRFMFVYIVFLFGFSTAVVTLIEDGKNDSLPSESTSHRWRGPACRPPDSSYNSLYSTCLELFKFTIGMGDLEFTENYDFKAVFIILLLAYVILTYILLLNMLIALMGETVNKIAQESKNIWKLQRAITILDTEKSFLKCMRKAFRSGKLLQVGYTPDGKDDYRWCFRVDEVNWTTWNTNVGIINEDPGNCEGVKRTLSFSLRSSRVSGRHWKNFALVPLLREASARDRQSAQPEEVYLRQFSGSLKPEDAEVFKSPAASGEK
Chain of ATP-dependent 6-phosphofructokinase (Trypanosoma brucei brucei) (O15648 whole entry, looked up): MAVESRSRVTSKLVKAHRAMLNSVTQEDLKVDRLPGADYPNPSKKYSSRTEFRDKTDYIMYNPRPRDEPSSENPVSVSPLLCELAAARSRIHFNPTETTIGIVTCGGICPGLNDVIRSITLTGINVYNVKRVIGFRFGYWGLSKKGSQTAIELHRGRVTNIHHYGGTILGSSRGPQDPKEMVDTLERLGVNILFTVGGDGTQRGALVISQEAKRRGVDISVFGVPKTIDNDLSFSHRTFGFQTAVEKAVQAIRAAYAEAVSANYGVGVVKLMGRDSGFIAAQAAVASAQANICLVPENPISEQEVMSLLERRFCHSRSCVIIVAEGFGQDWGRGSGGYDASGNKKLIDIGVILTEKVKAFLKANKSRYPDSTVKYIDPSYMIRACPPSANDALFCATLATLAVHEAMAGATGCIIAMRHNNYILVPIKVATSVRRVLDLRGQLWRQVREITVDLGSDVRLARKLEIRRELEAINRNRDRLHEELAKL

COc1ccc2cc([S+]([O-])Cc3ncc(C)c(OC)c3C)nc2c1
inactive: [1] | [2] | [3] | [4] | [5]

N=c1ccn2c(n1)O[C@H]1[C@@H](O)[C@@H](CO)O[C@H]12
inactive: [6] | [7] | [8] | [9]

CN[C@H](CC(C)C)C(=O)N[C@H]1C(=O)N[C@@H](CC(N)=O)C(=O)N[C@@H]2C(=O)N[C@H]3C(=O)N[C@H](C(=O)N[C@H](C(=O)O)c4cc(O)cc(O)c4-c4cc3ccc4O)[C@H](O)c3ccc(c(Cl)c3)Oc3cc2cc(c3O[C@@H]2O[C@H](CO)[C@@H](O)[C@H](O)[C@@H]2O[C@H]2C[C@](C)(N)[C@H](O)[C@H](C)O2)Oc2ccc(cc2Cl)[C@H]1O
inactive: [1] | [2] | [8] | [5]

O=c1[nH]c(=O)n([C@H]2C[C@@H](O)[C@@H](CO)O2)cc1C=CBr
not listed: [6] | [7] | [9]
inactive: all other assays above
